Hits are enriched below; roughly 1.3% of the tested compounds scored in any of these assays.
DUSP3 inh – blocks human VHR1 dual specificity phosphatase | 290,000 tested, 0.52% active | recombinant VHR phosphatase, pNPP absorbance | P51452 | inhibition, % at 13.3 µM; in the data active means inhibition above about 50%
Target sequence (P51452 whole entry, looked up): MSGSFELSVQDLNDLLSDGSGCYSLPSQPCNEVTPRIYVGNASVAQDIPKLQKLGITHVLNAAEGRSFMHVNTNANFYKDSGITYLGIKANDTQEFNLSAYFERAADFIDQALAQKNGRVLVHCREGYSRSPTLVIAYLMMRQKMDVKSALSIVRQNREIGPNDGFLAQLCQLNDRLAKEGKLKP
SSB-PriA inh – K. pneumoniae PriA-SSBct interaction inhibition. AlphaScreen SSBct-PriA binding, biotinylated peptide. 430,000 tested, 0.6% active. AID 1272365. inhibition, % at 33 µM; in the data active means inhibition mostly above about 37%, no sharp cut-off; inactive means mostly below about 20%;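 further: plate controls were negative control peptide for no effect and reference peptide for full effect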
Mtb hypoxia inh – inhibitors of hypoxia-regulated fluorescent reporter in Mycobacterium tuberculosis | M. tuberculosis hypoxia-regulated fluorescent reporter, fluorescence | fluorescence inhibition, % (no concentration beside the values) | 300,000 tested, 0.1% active; in the data active means fluorescence inhibition mostly above about 23%, no sharp cut-off; inactive means mostly below about 17%
CCHF vOTU inh-1 – CCHFV vOTU protease inhibition | Pep-AMC fluorescence | inhibition, % at 11.5 µM | 370,000 tested, 0.55% active | AID 651958; further: 0% = vehicle wells with enzyme and 100% = no enzyme wells
SARS 3CLpro inh – SARS-CoV 3CLpro protease inhibition; AID 1706; recombinant SARS-CoV 3CLpro, quenched FRET peptide cleavage; P0C6X7; inhibition, % at 6 µM; 290,000 tested, 0.14% active; in the data active means inhibition above about 12%
CCHF vOTU inh-2 – confirmation of CCHF virus vOTU protease inhibitors; shares compounds with CCHF vOTU inh-1; Recombinant CCHFV vOTU, Pep-AMC fluorescence; inhibition, % at 11.5 µM; 1,900 tested, 17% active
An asterisk follows results filed as active. Unless noted, no stated cut-off is given here; in the data, active means inhibition above about 30%; inactive means the rest.

Screening CS(=O)(=O)N1CCN(c2nc(N3CCOCC3)nc(-n3ccnc3)n2)CC1 returned SSB-PriA inh -12.
`Cc1onc(-c2ccccc2)c1C(=O)N/N=C/c1ccc(O)c([N+](=O)[O-])c1` gave DUSP3 inh 9, CCHF vOTU inh-1 33*, SARS 3CLpro inh 1 and CCHF vOTU inh-2 -11.
For O=[N+]([O-])c1cccc(/C=N/Nc2ccccn2)c1 the results were DUSP3 inh 2, CCHF vOTU inh-1 -11 and SARS 3CLpro inh 3.
For CCCCOCC1CN(CCCC)S(=O)(=O)c2c(cccc2N(C)S(=O)(=O)c2ccc(C)cc2)O1 (stereo not given) the results were CCHF vOTU inh-1 32* and CCHF vOTU inh-2 -1.
`CC(=O)c1cccc(NC(=O)c2ccc([N+](=O)[O-])o2)c1` gave SSB-PriA inh -3, Mtb hypoxia inh 25 and CCHF vOTU inh-1 0.
`O=C(O)c1ccc(NN=C/C=C/c2ccccc2[N+](=O)[O-])cc1` gave SSB-PriA inh 17 and Mtb hypoxia inh 4.
Screening O=C(Nc1cccc(Cl)c1Cl)NC1CC(=O)N(c2ccc(F)cc2)C1 (stereo not given) returned SSB-PriA inh 0.
For Cc1ccc(S(=O)(=O)NC2=C(N3CCN(Cc4ccccc4)CC3)C(=O)c3ccccc3C2=O)cc1 the results were DUSP3 inh -6, SSB-PriA inh 7, Mtb hypoxia inh 4, CCHF vOTU inh-1 6 and SARS 3CLpro inh -4.
For CC(C)(C)c1cc(OC(=O)C2CCCC2)ccc1O the results were DUSP3 inh 2, SSB-PriA inh -25, Mtb hypoxia inh 12, CCHF vOTU inh-1 2 and SARS 3CLpro inh 1.
`COC(=O)c1nn(-c2ccccc2)c2nnc(Cc3ccc(C)cc3)c(=O)n12` gave DUSP3 inh -8, SSB-PriA inh 7, Mtb hypoxia inh 10, CCHF vOTU inh-1 32*, SARS 3CLpro inh 5 and CCHF vOTU inh-2 -16.
Cc1cc(C)c(C#N)c(N2CCN(C(=O)C3COc4ccccc4O3)CC2)n1 (stereo not given) was read as SSB-PriA inh 11, Mtb hypoxia inh -2, CCHF vOTU inh-1 48* and CCHF vOTU inh-2 -30.
For Cc1cccc2c1[nH]c1nc(N/N=C\c3ccco3)nnc12 the results were DUSP3 inh 4, CCHF vOTU inh-1 37*, SARS 3CLpro inh 0 and CCHF vOTU inh-2 1.
Screening COc1ccc(S(=O)(=O)NCCOc2ccc(F)cc2)cc1F returned SSB-PriA inh -11.
For CCCN1CCCc2cc(CCNS(=O)(=O)c3cc(C)c(OC)c(C)c3)ccc21 the results were SSB-PriA inh 63.
For CCc1cccc(CC)c1NC(=O)c1ccccc1 the results were DUSP3 inh -2, SSB-PriA inh 2, Mtb hypoxia inh 14, CCHF vOTU inh-1 13 and SARS 3CLpro inh 2.
For O=C(O)C1CC1(c1ccccc1)c1ccccc1 (stereo not given) the results were DUSP3 inh -4, SSB-PriA inh -7, Mtb hypoxia inh -14, CCHF vOTU inh-1 -1 and SARS 3CLpro inh -1.
Screening COc1ccccc1NC(=O)c1ccc(NS(=O)(=O)c2ccc(F)c(F)c2F)cc1 returned DUSP3 inh 6, SSB-PriA inh 0, Mtb hypoxia inh -1, CCHF vOTU inh-1 30*, SARS 3CLpro inh 0 and CCHF vOTU inh-2 -13.
CC1=C(CC(=O)c2ccccc2)C(=O)c2ccccc2C1=O was read as DUSP3 inh 23, SSB-PriA inh 1, Mtb hypoxia inh -6, CCHF vOTU inh-1 40*, SARS 3CLpro inh 2 and CCHF vOTU inh-2 34*.
Screening O=C(N/N=C\c1ccc([N+](=O)[O-])o1)c1cncc(Br)c1 returned DUSP3 inh 10, CCHF vOTU inh-1 50*, SARS 3CLpro inh 3 and CCHF vOTU inh-2 8.
For CCOC(=O)c1csc(-n2nc(C)cc2C(F)(F)F)n1 the results were DUSP3 inh 9, SSB-PriA inh -14, Mtb hypoxia inh -10, CCHF vOTU inh-1 31*, SARS 3CLpro inh 3 and CCHF vOTU inh-2 1.
C/C(=N\Nc1ccc(C(F)(F)F)cc1[N+](=O)[O-])C(C)C was read as DUSP3 inh 14, CCHF vOTU inh-1 -1 and SARS 3CLpro inh 0.
c1ccc(Cn2cc(CCOCc3ccccn3)c3ccccc32)cc1 was read as CCHF vOTU inh-1 32* and CCHF vOTU inh-2 -9.
`COCCN(C(=O)Cn1nnc2ccccc21)C(C(=O)NC1CCCCC1)c1ccc(OC)cc1OC` (stereo not given) gave DUSP3 inh 8, SSB-PriA inh -4, Mtb hypoxia inh -3, CCHF vOTU inh-1 6 and SARS 3CLpro inh 4.
Screening O=C1c2cccc3c(Cl)ccc(c23)C(=O)N1CCc1ccccc1 returned SSB-PriA inh 0.
`[O-][n+]1cccc2cccc(O)c21` gave SSB-PriA inh 14, Mtb hypoxia inh 10 and CCHF vOTU inh-1 0.
